# Reference: the supplement of paper PMC8728848
# Shown is part of a subset that was picked to be rich in the strongest signals.
# B1: SCA (Schizophyllum commune) (protein)
# chain: MGIDQGVYLITNAGSGTAATLKDGYVKGWERIKGKEQLNQLWFVKSVKTSASDPGYAAFNLATNKVLDLEKGLADRGTPILGWDYHEGDNQHWVIKKQADGKYYKIQSVKTQTFVDLNNGGKDNGTKIQGWVGSWDETNSHQRWVFNQFSATGSRIKSILDTHPKIHGKVIVEWPDRIYFTPDQYIFEAIWAKTGLADIKPRDPLFQSEAYEKVFKGWVVSRAQEIIKVDGFDILVGSLSLVEKSTQKIKVLDVSVRTSDDKSPDLSQIVFFDPESGRTLVDIPEGYEVNSVII
# B2: CaSRK1 (Capsicum annuum) (protein)
# chain: MALCKIFPFAFILLSCSCYLISGQRFDYPTANLSTTWINSVSAPHSIDYTDGSRIRAILLRGTFGPRYACGFYCNGNCESYLFAIFIVQTNSASQITSPAIGFPQVVWSANRNNPVKINSTLQLTAEGDLVLRDADGTLAWSTNTAGKSVAGLSLTDEGNLALFDSKNATVWQSFDHPTDALVPGQKLVPGMKLTASVSRTNWTAGGLFALSAIDNGLVAFVESNPPQKYFEASVGGSNTSGGSNYVKYLNGSLTLFTHSADTTELILISITPASSAQYMKLESNGHLKVYEWTSRGWREVDDLLTGFRGECNYPTVCGRYGICTMGQCSCPTSSSSRTYFRPIDVRRPSLGCSEVTKLTCQNTKKHSPLEVEDVDYFAFKAGISDTDLNTCKRACLEKCSCKAAFFRSGLNSSRTRGDCYLPTEIFSIMNNEKDRTRYDSVAFIKVQV
# How the values were obtained:
# Assay in all cases: glycan array binding signal (z-score within array); higher = stronger binding
# Settings in all cases: glycan notation: IUPAC condensed, linker removed
# [1] = target: Fuc(a1-2)Gal(b1-3)[Fuc(a1-4)]GlcNAc
# Method in brief: (§1)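 The Consortium for Functional Glycomics database supplied 3228 glycan arrays, of which those lacking an available protein sequence were dropped. The binding signal, a within-array Z-score, was averaged across arrays of the same protein sequence and across linkers. Negative scores can be read as non-binding.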
# Fuc(a1-2)Gal(b1-4)Glc = target: Fuc(a1-2)Gal(b1-4)Glc
# Method in brief: as §1
# [2] = target: Fuc(a1-2)Gal6S(b1-4)GlcNAc
# Method in brief: as §1
# [3] = target: Fuc(a1-2)[Gal(a1-3)]Gal(b1-4)GlcNAc
# Method in brief: as §1
# [4] = target: Fuc(a1-2)[Gal(a1-3)]Gal(b1-4)GlcNAc(b1-2)Man(a1-3)[Fuc(a1-2)[Gal(a1-3)]Gal(b1-4)GlcNAc(b1-2)Man(a1-6)]Man(b1-4)GlcNAc(b1-4)GlcNAc
# Method in brief: as §1
# [5] = target: Fuc(a1-2)[Gal(a1-3)]Gal(b1-4)GlcNAc(b1-3)GalNAc
# Method in brief: as §1
# [6] = target: Fuc(a1-2)[Gal(a1-3)]Gal(b1-4)[Fuc(a1-3)]Glc
# Method in brief: as §1
# [7] = target: Fuc(a1-2)[GalNAc(a1-4)]Gal(b1-4)GlcNAc
# Method in brief: as §1
# [8] = target: Fuc(a1-3)[Gal(b1-4)]Glc6S
# Method in brief: as §1
# [9] = target: Gal(a1-3)Fuc(a1-2)Gal(b1-4)GlcNAc(b1-3)[Gal(a1-3)Fuc(a1-2)Gal(b1-4)GlcNAc(b1-6)]GalNAc
# Method in brief: as §1
# Gal(a1-3)Gal(b1-4)GlcNAc = target: Gal(a1-3)Gal(b1-4)GlcNAc
# Method in brief: as §1
# [10] = target: Gal(a1-4)Gal(b1-3)GlcNAc(b1-2)Man(a1-3)[Gal(a1-4)Gal(b1-3)GlcNAc(b1-2)Man(a1-6)]Man(b1-4)GlcNAc(b1-4)GlcNAc
# Method in brief: as §1
# Gal(a1-4)GlcNAc = target: Gal(a1-4)GlcNAc
# Method in brief: as §1
# [11] = target: Gal(b1-3)Gal(b1-4)GlcNAc(b1-2)Man(a1-3)[Gal(b1-3)Gal(b1-4)GlcNAc(b1-2)Man(a1-6)]Man(b1-4)GlcNAc(b1-4)GlcNAc
# Method in brief: as §1
# Gal(b1-3)GlcNAc = target: Gal(b1-3)GlcNAc
# Method in brief: as §1
# [12] = target: Gal(b1-3)GlcNAc(b1-2)Man(a1-3)[Gal(b1-3)GlcNAc(b1-2)Man(a1-6)]Man(b1-4)GlcNAc(b1-4)[Fuc(a1-6)]GlcNAc
# Method in brief: as §1
# [13] = target: Gal(b1-3)GlcNAc(b1-3)Gal(b1-4)GlcNAc
# Method in brief: as §1
# [14] = target: Gal(b1-3)[Fuc(a1-4)]GlcNAc(b1-2)Man(a1-3)[Gal(b1-3)[Fuc(a1-4)]GlcNAc(b1-2)Man(a1-6)]Man(b1-4)GlcNAc(b1-4)[Fuc(a1-6)]GlcNAc
# Method in brief: as §1
# [15] = target: Gal(b1-4)GlcNAc(b1-3)Gal(b1-4)Glc
# Method in brief: as §1
# [16] = target: Gal(b1-4)GlcNAc(b1-3)GalNAc
# Method in brief: as §1
# [17] = target: GalNAc(a1-3)Fuc(a1-2)Gal(b1-4)GlcNAc(b1-3)[GalNAc(a1-3)Fuc(a1-2)Gal(b1-4)GlcNAc(b1-6)]GalNAc
# Method in brief: as §1
# GalNAc(b1-4)Gal(b1-4)Glc = target: GalNAc(b1-4)Gal(b1-4)Glc
# Method in brief: as §1
# GlcA(b1-3)Gal = target: GlcA(b1-3)Gal
# Method in brief: as §1
# GlcNAc(b1-3)Gal(b1-4)Glc = target: GlcNAc(b1-3)Gal(b1-4)Glc
# Method in brief: as §1
# Kdn(a2-3)Gal(b1-4)Glc = target: Kdn(a2-3)Gal(b1-4)Glc
# Method in brief: as §1
# Kdn(a2-6)Gal(b1-4)GlcNAc = target: Kdn(a2-6)Gal(b1-4)GlcNAc
# Method in brief: as §1
# [18] = target: Neu5Ac(a2-3)Gal(b1-4)GlcNAc(b1-3)Gal(b1-4)[Fuc(a1-3)]GlcNAc
# Method in brief: as §1
# [19] = target: Neu5Ac(a2-3)[GalNAc(b1-4)]Gal(b1-4)GlcNAc(b1-3)GalNAc
# Method in brief: as §1
# Neu5Ac(a2-6)GalNAc = target: Neu5Ac(a2-6)GalNAc
# Method in brief: as §1
# [20] = target: Neu5Ac9Ac(a2-3)Gal(b1-4)GlcNAc
# Method in brief: as §1
# [21] = target: Neu5Gc(a2-3)Gal(b1-4)GlcNAc
# Method in brief: as §1
# [22] = target: Neu5Gc(a2-6)Gal(b1-4)GlcNAc
# Method in brief: as §1
# [23] = target: Man(a1-3)[Man(a1-6)]Man(a1-6)[Man(a1-2)Man(a1-3)]Man(b1-4)GlcNAc(b1-4)GlcNAc
# Method in brief: as §1
# [24] = target: Man(a1-3)[Man(a1-6)]Man(a1-6)[Man(a1-3)]Man
# Method in brief: as §1
# Man(a1-6)Man = target: Man(a1-6)Man
# Method in brief: as §1
# [25] = target: Neu5Ac(a2-3)Gal(b1-3)GlcNAc(b1-2)Man(a1-3)[GlcNAc(b1-4)][Neu5Ac(a2-3)Gal(b1-3)GlcNAc(b1-2)Man(a1-6)]Man(b1-4)GlcNAc(b1-4)GlcNAc
# Method in brief: as §1
# [26] = target: Neu5Ac(a2-3)Gal(b1-3)GlcNAc(b1-4)Gal(b1-4)Glc
# Method in brief: as §1
# Neu5Ac(a2-3)Gal(b1-4)Glc = target: Neu5Ac(a2-3)Gal(b1-4)Glc
# Method in brief: as §1
# [27] = target: Neu5Ac(a2-3)Gal(b1-4)GlcNAc(b1-2)Man
# Method in brief: as §1
# [28] = target: Neu5Ac(a2-3)Gal(b1-4)GlcNAc(b1-2)[Neu5Ac(a2-3)Gal(b1-4)GlcNAc(b1-4)]Man(a1-3)[GlcNAc(b1-4)][Neu5Ac(a2-3)Gal(b1-4)GlcNAc(b1-4)Man(a1-6)]Man(b1-4)GlcNAc(b1-4)GlcNAc
# Method in brief: as §1
# [29] = target: Neu5Ac(a2-3)Gal(b1-4)GlcNAc(b1-3)Gal(b1-4)GlcNAc(b1-2)Man(a1-3)[Neu5Ac(a2-3)Gal(b1-4)GlcNAc(b1-3)Gal(b1-4)GlcNAc(b1-2)Man(a1-6)]Man(b1-4)GlcNAc(b1-4)GlcNAc
# Method in brief: as §1
# [30] = target: Neu5Ac(a2-3)[GalNAc(b1-4)]Gal(b1-4)GlcNAc
# Method in brief: as §1
# [31] = target: Neu5Ac(a2-6)Gal(b1-4)GlcNAc(b1-2)Man(a1-3)[Gal(b1-4)GlcNAc(b1-2)Man(a1-6)]Man(b1-4)GlcNAc(b1-4)GlcNAc
# Method in brief: as §1
# [32] = target: Neu5Ac(a2-6)Gal(b1-4)GlcNAc(b1-2)Man(a1-6)[Man(a1-3)]Man(b1-4)GlcNAc(b1-4)GlcNAc
# Method in brief: as §1
# [33] = target: Neu5Ac(a2-6)Gal(b1-4)GlcNAc(b1-2)[Neu5Ac(a2-6)Gal(b1-4)GlcNAc(b1-4)]Man(a1-3)[GlcNAc(b1-4)][Neu5Ac(a2-6)Gal(b1-4)GlcNAc(b1-4)Man(a1-6)]Man(b1-4)GlcNAc(b1-4)GlcNAc
# Method in brief: as §1
# [34] = target: Neu5Ac(a2-6)Gal(b1-4)GlcNAc(b1-3)Gal(b1-4)GlcNAc
# Method in brief: as §1
# [35] = target: Neu5Ac(a2-6)Gal(b1-4)GlcNAc(b1-3)Gal(b1-4)GlcNAc(b1-3)Gal(b1-4)GlcNAc(b1-2)Man(a1-3)[Neu5Ac(a2-6)Gal(b1-4)GlcNAc(b1-3)Gal(b1-4)GlcNAc(b1-3)Gal(b1-4)GlcNAc(b1-2)Man(a1-6)]GalNAc
# Method in brief: as §1
# [36] = target: Neu5Ac(a2-8)Neu5Ac(a2-3)[GalNAc(b1-4)]Gal(b1-4)Glc
# Method in brief: as §1
# [37] = target: Neu5Ac(a2-8)Neu5Ac(a2-8)Neu5Ac(a2-8)Neu5Ac(a2-3)[GalNAc(b1-4)]Gal(b1-4)Glc
# Method in brief: as §1
# [38] = target: Neu5Gc(a2-3)Gal(b1-3)[Fuc(a1-4)]GlcNAc
# Method in brief: as §1
# Neu5Gc(a2-3)Gal(b1-4)Glc = target: Neu5Gc(a2-3)Gal(b1-4)Glc
# Method in brief: as §1
binder,measurement,setting,value
B1,glycan array binding signal (z-score),[1],-0.163
same,glycan array binding signal (z-score),Fuc(a1-2)Gal(b1-4)Glc,-0.153
same,glycan array binding signal (z-score),[2],-0.161
same,glycan array binding signal (z-score),[3],5.61
same,glycan array binding signal (z-score),[4],7.08
same,glycan array binding signal (z-score),[5],2.52
same,glycan array binding signal (z-score),[6],-0.163
same,glycan array binding signal (z-score),[7],0.703
same,glycan array binding signal (z-score),[8],-0.16
same,glycan array binding signal (z-score),[9],6.72
same,glycan array binding signal (z-score),Gal(a1-3)Gal(b1-4)GlcNAc,8.25
same,glycan array binding signal (z-score),[10],3.68
same,glycan array binding signal (z-score),Gal(a1-4)GlcNAc,-0.135
same,glycan array binding signal (z-score),[11],11.4
same,glycan array binding signal (z-score),Gal(b1-3)GlcNAc,-0.162
same,glycan array binding signal (z-score),[12],-0.159
same,glycan array binding signal (z-score),[13],-0.158
same,glycan array binding signal (z-score),[14],-0.054
same,glycan array binding signal (z-score),[15],-0.16
same,glycan array binding signal (z-score),[16],-0.159
same,glycan array binding signal (z-score),[17],0.835
same,glycan array binding signal (z-score),GalNAc(b1-4)Gal(b1-4)Glc,-0.162
same,glycan array binding signal (z-score),GlcA(b1-3)Gal,8.44
same,glycan array binding signal (z-score),GlcNAc(b1-3)Gal(b1-4)Glc,-0.158
same,glycan array binding signal (z-score),Kdn(a2-3)Gal(b1-4)Glc,-0.152
same,glycan array binding signal (z-score),Kdn(a2-6)Gal(b1-4)GlcNAc,-0.162
same,glycan array binding signal (z-score),[18],-0.164
same,glycan array binding signal (z-score),[19],-0.161
same,glycan array binding signal (z-score),Neu5Ac(a2-6)GalNAc,-0.162
same,glycan array binding signal (z-score),[20],-0.16
same,glycan array binding signal (z-score),[21],-0.161
same,glycan array binding signal (z-score),[22],-0.162
B2,glycan array binding signal (z-score),[23],-0.258
same,glycan array binding signal (z-score),[24],-0.303
same,glycan array binding signal (z-score),Man(a1-6)Man,1.5
same,glycan array binding signal (z-score),[25],-0.549
same,glycan array binding signal (z-score),[26],0.467
same,glycan array binding signal (z-score),Neu5Ac(a2-3)Gal(b1-4)Glc,-0.089
same,glycan array binding signal (z-score),[27],7.73
same,glycan array binding signal (z-score),[28],0.06
same,glycan array binding signal (z-score),[29],1.33
same,glycan array binding signal (z-score),[30],-0.414
same,glycan array binding signal (z-score),[31],-0.423
same,glycan array binding signal (z-score),[32],-0.589
same,glycan array binding signal (z-score),[33],-0.513
same,glycan array binding signal (z-score),[34],-0.402
same,glycan array binding signal (z-score),[35],2.58
same,glycan array binding signal (z-score),[36],-0.56
same,glycan array binding signal (z-score),[37],-0.413
same,glycan array binding signal (z-score),[38],-0.319
same,glycan array binding signal (z-score),Neu5Gc(a2-3)Gal(b1-4)Glc,3.18
same,glycan array binding signal (z-score),[21],-0.416
